ALOX12 inh: Primary qHTS assay for inhibitors of human arachidonate 12S-lipoxygenase (ALOX12): Round 2; Potency, µM (doses to about 108 µM), without a hit: top-dose activity change, negative = inhibition, most hits filed as inhibitors; hit rate 1.1% among 580,000; Polyunsaturated fatty acid lipoxygenase ALOX12 (Homo sapiens), P18054; AID 1671190, 2021; purified 12hLO, xylenol orange hydroperoxide absorbance; note: potency is the fitted concentration of half-maximal effect
Target sequence (P18054 whole entry, looked up): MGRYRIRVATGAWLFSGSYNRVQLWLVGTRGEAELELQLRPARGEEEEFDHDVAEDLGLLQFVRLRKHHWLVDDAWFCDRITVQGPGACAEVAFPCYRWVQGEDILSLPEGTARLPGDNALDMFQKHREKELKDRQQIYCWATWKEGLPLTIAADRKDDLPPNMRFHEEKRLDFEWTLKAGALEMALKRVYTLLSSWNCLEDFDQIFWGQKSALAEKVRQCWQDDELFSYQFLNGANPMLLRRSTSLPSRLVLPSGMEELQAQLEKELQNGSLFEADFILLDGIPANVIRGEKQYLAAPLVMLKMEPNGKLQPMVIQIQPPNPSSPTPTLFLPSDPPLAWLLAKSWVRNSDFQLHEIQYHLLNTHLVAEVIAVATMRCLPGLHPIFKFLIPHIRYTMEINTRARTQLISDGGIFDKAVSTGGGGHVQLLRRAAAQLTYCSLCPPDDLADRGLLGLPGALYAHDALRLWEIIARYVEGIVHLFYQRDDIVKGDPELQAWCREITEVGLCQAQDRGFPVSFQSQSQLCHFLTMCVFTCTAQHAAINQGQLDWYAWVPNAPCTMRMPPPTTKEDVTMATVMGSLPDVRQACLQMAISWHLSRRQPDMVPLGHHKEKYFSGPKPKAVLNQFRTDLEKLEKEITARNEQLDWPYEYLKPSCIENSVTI
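Hydroperoxide product was detected by ferrous iron/xylenol orange as the 573 to 405 nm absorbance ratio. Arachidonic acid at 40 uM (final) was turned over for 30 min at room temperature by 150 nM human 12hLO, pH 7.0 Hepes buffer, after 15 min compound preincubation.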
IL-1B inflam inh: qHTS for Inhibitors of Inflammasome Signaling: IL-1-beta AlphaLISA Primary Screen | THP-1 LPS/ATP IL-1B secretion, AlphaLISA, 16 h; active compounds read low | activity change, % at 57.5 µM | hit rate 4.7% among 360,000; in the data active = activity change below about -50%; inconclusive = mostly about -30% to -49%
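THP-1 cells pretreated 1 hr with compounds (up to 57.5 uM final), then stimulated with LPS (250 ng/mL final) plus ATP (1.25 mM final); secreted IL-1B measured by AlphaLISA after 16 hr, decreased signal indicating inhibition.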
HT1080NT lethal: qHTS for induction of synthetic lethality in tumor cells producing 2HG: qHTS for the HT-1080-NT fibrosarcoma cell line. HT-1080-NT fibrosarcoma viability, CellTiter-Glo ATP luminescence, 48 h. Potency, µM (titrated, usually from 46.1 µM), for inactives: top-dose activity, negative = less viability, hits mostly cytotoxic. hit rate 1.6% among 360,000;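 note: NT is the 2HG producing partner of a matched IDH1 knockdown line; potency is the fitted concentration of half-maximal effect; 0% = DMSO-treated cells and -100% = media-only wells without cells; nearly all actives have a fitted effect of over 55% in size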
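HT-1080-NT; 750 cells/well; 5% FBS RPMI; 48 h compound, 37 degrees C; CellTiter-Glo luminescence; curve fitting and curve-class assignment.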
DT40 TDP1 no CPT: qHTS for Inhibitors of human tyrosyl-DNA phosphodiesterase 1 (TDP1): qHTS in cells in absence of CPT. hit rate 15% among 420,000. Potency, µM (doses to about 46.2 µM), inactives show at the top dose activity change, negative = growth inhibition, most hits filed as inhibitors. DT40 Tdp1-/- hTDP1 cells, no CPT, ATP luminescence, 48 h; note: potency is the fitted concentration of half-maximal effect; nearly all actives have a fitted effect of over 55% in size
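Camptothecin absent (DMSO only). Human TDP1-complemented DT40 knockout cells, 400 cells/well, 37 °C for minimum 48 hr; ATP measured via CellTiter-Glo, 30 min dark incubation, luminescence.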
DT40 TDP1 CPT: qHTS for Inhibitors of human tyrosyl-DNA phosphodiesterase 1 (TDP1): qHTS in cells in presence of CPT; chicken DT40 Tdp1-/-;hTDP1 cells + 20 nM CPT, ATP luminescence, 48 h; Potency, µM (titrated, usually from 46.2 µM), inactives show at the top dose activity change, negative = growth inhibition, actives largely listed as inhibitors; hit rate 12% among 420,000; note: potency is the fitted concentration of half-maximal effect; nearly all actives have a fitted effect of over 55% in size
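Cell growth measured by CellTiter-Glo luminescence after a minimum 48 h, 37 C compound exposure with 20 nM CPT in Tdp1-knockout DT40 cells stably expressing hTDP1, seeded 400/well; qHTS titration format.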
HT1080 IDH1KD tx: qHTS for induction of synthetic lethality in tumor cells producing 2HG: qHTS for the HT-1080-IDH1KD cell line | HT-1080 IDH1 knockdown viability, ATP luminescence, 48 h | Potency, µM (highest dose often 46.1 µM), without a hit: top-dose activity, negative = toxicity, hits mostly cytotoxic | hit rate 2% among 360,000 | AID 686971, 2013;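 note: potency is the fitted concentration of half-maximal effect; 0% = DMSO wells and -100% = cell-free medium wells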
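After a 2 h attachment period, IDH1KD HT-1080 cells took pin-transferred compound for 48 h at 37 °C; ATP-based luminescence after 10 min room-temperature reagent incubation reported viability.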
* marks the source's active call; other numbers are inactive results; [ ] = remark or other dose. The entries come from a sample that favours hits as a whole. Unless noted, calls come from the whole dose curve; as a rule, active = well fitted curve in the direction sought with a large enough effect; inconclusive = small, poorly fitted or top-dose-only effect, or another doubt; inactive = no such curve, though single readings can be large; an effect the other way counts as inactive or inconclusive. Unless noted, % is set by controls: 0 for no effect and ±100 for the full control effect.

Results for C#CCOCCOCCOCCNc1nc(N2CCOCC2)nc(N2CCN(C(=O)CCCCCCCCCCNC(=O)[C@@H]([C@H](C)CC)n3cc(CCCCCN)nn3)CC2)n1 ?
ALOX12 inh: inconclusive; IL-1B inflam inh: 2; HT1080NT lethal: -20%; DT40 TDP1 no CPT: inconclusive; DT40 TDP1 CPT: inconclusive; HT1080 IDH1KD tx: -24%

How did CN(C)S(=O)(=O)c1ccc(NC(=O)CNc2cc(S(=O)(=O)N3CCCC3)ccc2OCC(F)(F)F)cc1 do in these assays?
ALOX12 inh: 1%; IL-1B inflam inh: 11; HT1080NT lethal: -5%; DT40 TDP1 no CPT: 18µM*; DT40 TDP1 CPT: 21µM*; HT1080 IDH1KD tx: -9%

What do the screens show for `Cn1cnnc1-c1nn(C)c2c1CNCC2`?
ALOX12 inh: -15%

How did O=C(CN1CCCCC1)Nc1cccc(Cl)c1 do in these assays?
ALOX12 inh: 0%; IL-1B inflam inh: -4; HT1080NT lethal: 7%; DT40 TDP1 no CPT: -4%; DT40 TDP1 CPT: -8%; HT1080 IDH1KD tx: 3%

How did O=C(O)c1cccc(NC(=O)c2cn(-c3ccccc3)nc2-c2cc3ccccc3o2)c1 do in these assays?
ALOX12 inh: inconclusive; IL-1B inflam inh: -7; HT1080NT lethal: -1%; DT40 TDP1 no CPT: inconclusive; DT40 TDP1 CPT: inconclusive; HT1080 IDH1KD tx: 1%

What do the screens show for `Cc1noc(C)c1C(=O)N1CC[C@H](N2CCN(C)CC2)[C@H](CCC(=O)O)C1`?
ALOX12 inh: 2%

Results for CN1CCN(C(=O)c2cccc3c2NCCC3)CC12CCNC(=O)CC2 (stereo not given) ?
ALOX12 inh: -38%

Results for CCc1ccc(-c2cc(C(=O)Nc3c(C)n(C)n(-c4ccccc4)c3=O)c3ccccc3n2)s1 ?
ALOX12 inh: inconclusive; IL-1B inflam inh: -28; HT1080NT lethal: -20%; DT40 TDP1 no CPT: 16µM*; DT40 TDP1 CPT: inconclusive; HT1080 IDH1KD tx: inconclusive

How did Cn1c(=O)c2c(nc(N3CCN(c4ccc([N+](=O)[O-])cc4)CC3)n2C)n(C)c1=O do in these assays?
ALOX12 inh: -20%; IL-1B inflam inh: -5; HT1080NT lethal: 6%; DT40 TDP1 no CPT: 18µM*; DT40 TDP1 CPT: -20%; HT1080 IDH1KD tx: 10%

How did COc1cc(CC(=O)OCC(=O)Nc2sccc2C(N)=O)cc(OC)c1OC do in these assays?
ALOX12 inh: -7%; IL-1B inflam inh: 30; HT1080NT lethal: 0%; DT40 TDP1 no CPT: 16µM*; DT40 TDP1 CPT: 29µM*; HT1080 IDH1KD tx: -28%

What do the screens show for `Cc1ccc2c(C)nc(/N=C(\N)NC(=O)N3c4ccccc4Sc4ccccc43)nc2c1`?
ALOX12 inh: inconclusive; IL-1B inflam inh: -15; HT1080NT lethal: 0%; DT40 TDP1 no CPT: 21µM*; DT40 TDP1 CPT: inconclusive; HT1080 IDH1KD tx: -2%

Results for CC1=C(C)C(=O)C(C(CCCCCC(=O)O)c2ccccc2)=C(C)C1=O (stereo not given) ?
ALOX12 inh: -15%[57.4 µM]; DT40 TDP1 no CPT: inconclusive; DT40 TDP1 CPT: 17µM*

How did C[C@H](CO)N1C[C@H](C)[C@@H](CN(C)Cc2ccncc2)Oc2c(NC(=O)Cc3ccccc3)cccc2C1=O do in these assays?
ALOX12 inh: 1%; IL-1B inflam inh: 17; HT1080NT lethal: inconclusive; DT40 TDP1 no CPT: inconclusive; DT40 TDP1 CPT: inconclusive; HT1080 IDH1KD tx: 15µM*

How did CCCCC[C@H]1CN(Cc2ccccc2)C(=O)[C@@H]1CC(=O)NCc1ccccc1 do in these assays?
ALOX12 inh: -13%; IL-1B inflam inh: -51*; HT1080NT lethal: -11%; DT40 TDP1 no CPT: 14µM*; DT40 TDP1 CPT: 11µM*; HT1080 IDH1KD tx: -8%

What do the screens show for `COc1ccc(OC)c(/C=N/Nc2nncn2/N=C/c2cc(OC)ccc2OC)c1`?
ALOX12 inh: 13%; IL-1B inflam inh: inconclusive; HT1080NT lethal: inconclusive; DT40 TDP1 no CPT: 7.3µM*; DT40 TDP1 CPT: 8.2µM*; HT1080 IDH1KD tx: 15µM*

What do the screens show for `CC(C)(C)Cc1nnc(NC(=O)Cc2cccs2)s1`?
ALOX12 inh: 45µM*; IL-1B inflam inh: 27; HT1080NT lethal: 0%; DT40 TDP1 no CPT: inconclusive; DT40 TDP1 CPT: 6%; HT1080 IDH1KD tx: 0%

How did C[C@@H](C(=O)Nc1ccc2ccccc2c1)[C@H]1C[C@]1(C)[C@H](NC(=O)OCc1ccccc1)c1ccccc1 do in these assays?
ALOX12 inh: 0%; IL-1B inflam inh: inconclusive; HT1080NT lethal: -10%; DT40 TDP1 no CPT: 16µM*; DT40 TDP1 CPT: 18µM*; HT1080 IDH1KD tx: -5%

What do the screens show for `Cc1nc2cccnc2n1C1CCN(S(=O)(=O)N(C)C)CC1`?
ALOX12 inh: -13%; DT40 TDP1 no CPT: inconclusive; DT40 TDP1 CPT: 4%

How did COc1ccccc1-n1cnc2sc(-c3ccccc3)cc2c1=O do in these assays?
ALOX12 inh: -10%; IL-1B inflam inh: -22; HT1080NT lethal: 21%; DT40 TDP1 no CPT: 12µM*; DT40 TDP1 CPT: inconclusive; HT1080 IDH1KD tx: 11%

What do the screens show for `CC(C)c1ccc(NC(c2nnc(-c3ccccc3)o2)c2ccc(F)cc2Cl)cc1` (stereo not given)?
ALOX12 inh: -19%; DT40 TDP1 no CPT: 18µM*; DT40 TDP1 CPT: inconclusive

What do the screens show for `CCn1c(=N)n(CCOc2ccc(Br)cc2)c2ccccc21`?
ALOX12 inh: inconclusive; DT40 TDP1 no CPT: 5.2µM*; DT40 TDP1 CPT: 5.8µM*

Results for COc1ccc(CC(=O)Nc2nccs2)cc1OC ?
ALOX12 inh: -12%; IL-1B inflam inh: 48; HT1080NT lethal: 9%; DT40 TDP1 no CPT: inconclusive; DT40 TDP1 CPT: -14%; HT1080 IDH1KD tx: 8%

How did Cn1nc(C(=O)NCc2ccccc2)c2c1-c1ccccc1SC2 do in these assays?
ALOX12 inh: 34%; DT40 TDP1 no CPT: inconclusive; DT40 TDP1 CPT: inconclusive

What do the screens show for `CN1CCN(CC(O)COC(c2ccc(Cl)cc2)c2ccc(Cl)cc2)CC1` (stereo not given)?
ALOX12 inh: inconclusive; IL-1B inflam inh: -22; HT1080NT lethal: inconclusive; DT40 TDP1 no CPT: inconclusive; DT40 TDP1 CPT: inconclusive; HT1080 IDH1KD tx: inconclusive

Results for O=C(Cn1ncc2c1-c1ccccc1OC2)N1CCN(c2ccccc2F)CC1 ?
ALOX12 inh: -3%; DT40 TDP1 no CPT: 18µM*; DT40 TDP1 CPT: inconclusive

What do the screens show for `COc1ccc(CCNC(=S)c2ccccc2)cc1OC`?
ALOX12 inh: -2%; IL-1B inflam inh: inconclusive; HT1080NT lethal: -3%; DT40 TDP1 no CPT: inconclusive; DT40 TDP1 CPT: 21µM*; HT1080 IDH1KD tx: -6%
